Assay outcomes from PubChem BioAssay.
Sampled rows, rich in hits. Any-hit rate of the full collection: about 1.3%.
LYPLA2 inh: LYPLA2 inhibitors, primary screen, counter-screen for PME1 inhibitor project, biochemical, fluorescence polarization, FP-Rh probe ABPP | recombinant LYPLA2 | inhibition, % at 5.9 µM | AID 2177, 2009 | hit rate 0.38% among 320,000;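 active means inhibition above the screen-wide mean plus 3 SD, limit set per campaign, cut at about 26% in these data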;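 further: 0% = LYPLA2 with DMSO and 100% = wells lacking LYPLA2 enzyme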
PREPL inhibitor: PREPL enzyme inhibitors, primary screen, biochemical, fluorescence polarization | Prolyl endopeptidase-like (Homo sapiens), Q4J6C6 | recombinant PREPL, fluorescence polarization activity-based probe | inhibition, % at 5.96 µM | hit rate 0.68% among 320,000 | AID 2751, 2010;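 further: 0% = enzyme with DMSO and 100% = wells lacking enzyme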
PME-1 primary: PME-1 inhibitors via competitive probe labeling, primary screen, biochemical, fluorescence polarization, FP-Rh probe, HTS. Protein phosphatase methylesterase 1 (Homo sapiens), Q9Y570. recombinant PME-1. inhibition, % at 5.9 µM. hit rate 0.53% among 320,000. AID 2130, 2009;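 active means inhibition above the campaign mean of all compounds plus 3 SD, cut at about 26% in these data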;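 further: competitive labeling of PME-1 active site by serine hydrolase directed probe; 0% = PME-1 with DMSO and 100% = wells lacking PME-1 enzyme; inhibitors block probe labeling so polarization falls and inhibition rises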
Target sequence (Q9Y570 whole entry, looked up): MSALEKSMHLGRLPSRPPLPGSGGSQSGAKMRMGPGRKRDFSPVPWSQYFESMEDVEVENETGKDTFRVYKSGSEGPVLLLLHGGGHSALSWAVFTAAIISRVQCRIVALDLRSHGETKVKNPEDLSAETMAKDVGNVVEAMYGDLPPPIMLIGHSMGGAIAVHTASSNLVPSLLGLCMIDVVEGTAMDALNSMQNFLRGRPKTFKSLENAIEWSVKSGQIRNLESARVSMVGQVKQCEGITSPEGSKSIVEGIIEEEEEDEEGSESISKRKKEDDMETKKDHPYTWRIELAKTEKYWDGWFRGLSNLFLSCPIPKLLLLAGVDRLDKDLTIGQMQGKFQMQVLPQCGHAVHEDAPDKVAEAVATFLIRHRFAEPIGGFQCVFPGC
Fam108B inh: mouse Fam108B serine hydrolase inhibitors, primary screen, counter-screen for RBBP9 inhibitor project, biochemical, fluorescence polarization | hit rate 0.33% among 300,000 | AID 1947, 2009 | inhibition, % at 9.51 µM | recombinant Fam108B, FP-Rh probe fluorescence polarization;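 active means inhibition above the screen mean inhibition plus 3 SD, computed separately per campaign, cut at about 18% in these data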;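 further: inhibitors lower polarization as less probe binds the enzyme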
LYPLA1 counter: LYPLA1 inhibitors, primary screen, counter-screen for PME1 inhibitor project, biochemical, fluorescence polarization, FP-Rh probe ABPP; Acyl-protein thioesterase 1 (Homo sapiens), O75608; recombinant LYPLA1; inhibition, % at 5.9 µM; hit rate 0.16% among 320,000; AID 2174, 2009;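 active means inhibition above the mean of all tested compounds plus 3 SD, set per campaign, cut at about 14% in these data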;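 further: inhibitors block serine hydrolase probe labeling of LYPLA1 so polarization falls; 0% = enzyme with DMSO and 100% = wells lacking LYPLA1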
LYPLA2 confirm: LYPLA2 inhibitors, retest, confirmation, counter-screen for PME1 inhibitor project, biochemical, fluorescence polarization, FP-Rh probe ABPP; shares compounds with LYPLA2 inh; recombinant LYPLA2; inhibition, % at 5.9 µM; hit rate 72% among 1,100;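 active means mean inhibition across replicates above the hit cutoff set in the primary screen, cut at about 26% in these data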;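 further: blocked labeling of the enzyme by serine hydrolase FP-Rh probe lowers polarization; 0% = enzyme with DMSO and 100% = wells lacking LYPLA2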
PREPL confirm: human PREPL enzyme inhibitors, confirmation, biochemical, fluorescence polarization | AID 2803, 2010 | inhibition, % at 5.96 µM | shares compounds with PREPL inhibitor | hit rate 67% among 2,000 | recombinant PREPL, fluorescence polarization activity probe;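 further: 0% = protein with DMSO and 100% = wells lacking protein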
Active calls of the source: *; i = inactive; nt = no result shown. Unless noted, no stated cut-off is given here; in the data, active means inhibition above about 43%; inactive means the rest.

SMILES	LYPLA2 inh	PREPL inhibitor	PME-1 primary	Fam108B inh	LYPLA1 counter	LYPLA2 confirm	others
C/C(=N\Nc1nc2ccccc2[nH]1)c1ccccn1	4.7	16.8	5.0	-2.7	-0.5	nt
O=C(CSc1ccc(Cl)cc1)N1CCN(c2ccc([N+](=O)[O-])cc2Cl)CC1	30.6*	-21.6	-2.0	-1.0	1.4	10.2
O=C(CSc1nnc(-c2ccccc2)c(-c2ccccc2)n1)NC1CCS(=O)(=O)C1 (configuration not stated)	0.9	-1.3	-0.9	1.6	0.3	nt
CSc1ccc(S(=O)(=O)NC2CC3CCC2C3)cc1 (configuration not stated)	1.7	11.8	2.8	6.7	-1.4	nt
CC1CCN(S(=O)(=O)c2ccc(NC(=O)CCN3C(=O)c4ccccc4C3=O)cc2)CC1	1.8	-2.7	8.2	-1.1	-7.6	nt
CCCc1cc(=O)[nH]c(SCC(=O)Nc2sc3c(c2C(N)=O)CCCC3)n1	nt	18.3	nt	nt	nt	nt
CCN1/C(=C/C=C/c2sc3ccccc3[n+]2CC)Sc2ccccc21	-290.9	i	-296.5	-310.2	-138.9	nt
Cc1ccc2c(c1)N(CCC(=O)NC1CCCCC1C)C(=O)CO2 (configuration not stated)	5.7	2.4	4.8	2.7	1.2	nt
Nc1[nH]n2c(=O)cc(-c3ccccc3)nc2c1N=Nc1ccc(S(N)(=O)=O)cc1	-4.2	26.4	-10.9	17.2	-1.3	nt
N#C/C(=C\c1ccc(N2CCOCC2)c([N+](=O)[O-])c1)c1nc2ccccc2[nH]1	30.6*	45.0*	15.0	10.6	12.0	52.8*	PREPL confirm=39.7
CCc1ccc(C(=O)Cn2cnc3cc([N+](=O)[O-])ccc3c2=O)cc1	45.9*	35.0	-0.6	3.2	-1.2	37.3*
O=C(NC(=S)Nc1ccc(Cl)c(C(=O)O)c1)c1ccc(OCc2ccccc2)cc1	36.5*	11.7	4.4	-3.1	7.9	33.4*
Cc1c(NC(=S)NC(=O)c2ccc(COc3ccccc3)cc2)cccc1C(=O)O	30.2*	12.8	2.7	3.0	6.6	25.2
O=C(N/N=C/c1cc([N+](=O)[O-])cc([N+](=O)[O-])c1O)C(O)(c1ccccc1)c1ccccc1	-7.2	7.0	6.3	nt	-3.0	nt
O=C(NCC(=O)N(c1ccc(F)cc1)C(C(=O)NC1CCCC1)c1ccncc1)c1ccco1 (configuration not stated)	0.7	7.6	-0.6	-4.5	-0.3	nt
CC(=O)c1ccc(N2CCN(c3ccc(S(=O)(=O)NCCCN(C)C)cc3[N+](=O)[O-])CC2)cc1	26.2*	21.1	-5.4	-3.4	9.8	19.1
CCOc1ccc(C(=O)Cn2cnc3ccccc3c2=O)cc1	33.8*	-11.4	-5.8	-0.8	3.2	23.0
O=Cc1cccc(Oc2ccc([N+](=O)[O-])cc2[N+](=O)[O-])c1	41.5*	34.5	5.9	-2.6	0.1	27.2*
COc1cc(OC)c(C(=O)OCC(=O)Nc2ccc(S(=O)(=O)N3CCOCC3)cc2)cc1OC	nt	6.7	nt	nt	nt	nt
COc1ccccc1/C=C/C=N\N1CCN(Cc2ccccc2Cl)CC1	10.1	17.4	4.5	3.7	2.6	nt
